Data on 19 compounds can be found in PubChem BioAssay AID1159577 (Broad Institute, 2015).

The campaign covered roughly 1,300 compounds. About 240 (18%) were called active. About 8% were inconclusive and are not listed. The rule behind the calls is not given here. Not all results are given here. Measured potencies and affinities stand elsewhere.

This assay is described as follows: toxicity to human hepatoma HepG2 cells – cell-based, cherry-picked samples, cytotoxicity control, dose response (AID 1159577).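 Note: 0% = neutral control wells and -100% = positive control wells.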 The settings on record: HepG2 cytotoxicity counterscreen, plate reader; series mostly up to 19.5 µM; activity change, negative = cytotoxicity: at the top concentration.
Regarding `CC(C)(C)S(=O)N1Cc2cc(C(=O)N[C@@H]3CCN(Cc4ccccc4)C3)nc(-c3cccc(C#CCC4CCCC4)c3)c2[C@H]1CCO` (some centres undefined), the “activity change, negative = cytotoxicity” value was 12.8% (inactive). Then `COc1ccc(C#Cc2ccc3c(c2)O[C@@H](CN(C)C(=O)Nc2cccc(OC)c2)[C@H](C)CN([C@@H](C)CO)S3(=O)=O)cc1`, with -12.5% (inactive).

As for `CO[C@@H]1CN(C)C(=O)c2cc(NC(=O)NC3CCCCC3)ccc2OC[C@@H](C)N(CCc2ccccc2)C[C@H]1C`, the “activity change, negative = cytotoxicity” value is -16.7% (inactive). Then `COc1ccc2c3c([nH]c2c1)[C@@H](CO)N(Cc1cccc(F)c1)CC31CCN(Cc2ccccn2)CC1`, with -7.23% (inactive); and `COc1ccc(C#Cc2ccc([C@H]3[C@@H](CO)N4CCCCN(C(=O)Nc5ccccc5F)C[C@@H]34)cc2)cc1`, with 5.75% (inactive); and `COc1ccc(C#Cc2ccc([C@@H]3[C@@H](CO)N4CCCCN(C(=O)Nc5ccccc5F)C[C@@H]34)cc2)cc1`, with -18.9% (inactive).

Take `N#C[C@@H]1[C@@H](c2ccccc2-c2ccccc2F)[C@H](CO)N1C(=O)C1CC1`: the “activity change, negative = cytotoxicity” value was -3.25% (inactive). Then `COCc1cn([C@@H]2C[C@@H]3O[C@@H](CO)CC[C@@H]3O[C@@H]2CCc2ccc(-c3ccc(OC)cc3)cc2)nn1`, with -6.04% (inactive); and `O=C(Nc1cccc(F)c1)N[C@@H]1CC[C@@H](CCNS(=O)(=O)c2cccc(Cl)c2)O[C@@H]1CO`, with -6.73% (inactive); and `CC(C)NC(=O)N1[C@H](C#N)[C@H](c2ccccc2-c2ccc(F)cc2)[C@@H]1CO`, with 2.4% [at 21 µM] (inactive).

For the compound `COc1ccc(-c2ccccc2[C@H]2[C@@H](C#N)N(C(=O)NC(C)C)[C@H]2CO)cc1`, the “activity change, negative = cytotoxicity” value is 12.7% (inactive). With `CC(C)NC(=O)N1[C@H](C#N)[C@H](c2ccc(C#CC3CCCC3)cc2)[C@@H]1CO`, the “activity change, negative = cytotoxicity” value is 9.72% (inactive).

Consider `CC(C)NC(=O)N1[C@H](C#N)[C@H](c2ccc(-c3ccc(F)cc3)cc2)[C@@H]1CO`, for which the “activity change, negative = cytotoxicity” value is -12.8% (inactive). Regarding `CCCNC(=O)N1[C@H](C#N)[C@H](c2ccc(-c3cccc(OC)c3)cc2)[C@@H]1CO`, the “activity change, negative = cytotoxicity” value was -27.5% [at 21 µM] (inactive). Regarding `COc1ccc(-c2ccc([C@H]3[C@H](C#N)N(C(=O)c4cccc(F)c4)[C@H]3CO)cc2)cc1`, the “activity change, negative = cytotoxicity” value is -11.4% (inactive). Turning to `C[C@H]1CN([C@@H](C)CO)C(=O)c2c(c3ccccc3n2C)-c2ccccc2CO[C@@H]1CN(C)S(=O)(=O)c1ccc(C(F)(F)F)cc1`, the “activity change, negative = cytotoxicity” value is 0.653% [at 21 µM] (inactive). As for `C[C@H]1CN([C@@H](C)CO)C(=O)c2cc(NC(=O)Cc3cn(C)c4ccccc34)ccc2O[C@H]1CN(C)S(=O)(=O)c1ccccc1`, the figure is -22.9% [at 21 µM] (inactive); as for `CO[C@H]1CN(C)C(=O)c2cc(NC(=O)c3ccc(F)cc3)ccc2OC[C@H](C)N(C(=O)c2ccc(F)cc2)C[C@H]1C`, 17.4% (inactive). As for `O=C(c1ccccn1)N1CC(=O)N2[C@H](CO)[C@@H](c3ccc(C#CCc4ccccc4)cc3)[C@@H]2C1`, the figure is -2.05% (inactive).
